Screening results from PubChem.
The sample as a whole holds a higher share of hits than the screen did.
Shiga inhibitor: Shiga toxin inhibition; inhibition, % at 38.7 µM; Vero cells, Shiga toxin protein synthesis inhibition reporter; AID 2315; 290,000 tested, 9.2% active; in the data active = inhibition mostly above about 28%, no sharp cut-off; inactive = mostly below about 43%
VACV mCherry inh: inhibitors of vaccinia virus infection (mCherry reporter signal); Vaccinia virus mCherry reporter infection, fluorescence; Potency, µM (doses to about 36.5 µM), hits mostly inhibitors; 310,000 tested, 0.63% active; AID 720579; calls by dose curve; tested in A549 cells; also: nearly all actives have a fitted effect of over 35% in size
VACV Venus inh: inhibitors of vaccinia virus (Venus reporter); Potency, µM (highest dose often 36.5 µM), most hits filed as inhibitors; 330,000 tested, 0.46% active; Vaccinia virus Venus reporter expression, fluorescence; calls by dose curve; tested in A549 cells; also: nearly all actives have a fitted effect of over 30% in size
Marburg entry inh: inhibitors of Marburg virus binding or cell entry; Marburg virus pseudotyped entry inhibition, cell reporter; Potency, µM (top dose mostly 37.8 µM), actives largely listed as inhibitors; 300,000 tested, 1.8% active; calls by dose curve; tested in HEK293 cells
CHX counter: affects cycloheximide protein synthesis inhibition readout, counter-screen; 300,000 tested, 12% active; cell reporter, cycloheximide protein synthesis inhibition counterscreen; max response, %; in the data active = max response mostly above about 13%, no sharp cut-off; inactive = mostly below about 14%; also: read at 38.3 µM for the half of the compounds with a filed dose
LASV entry inh: Lassa virus entry inhibition; Lassa virus pseudotype entry inhibition, cell reporter; Potency, µM (top dose mostly 37.9 µM), most hits filed as inhibitors; 300,000 tested, 1.2% active; AID 540256; calls by dose curve; tested in HEK293 cells; also: nearly all actives have a fitted effect of over 50% in size
A number is an active result; 0 = inactive; ? = inconclusive; - = not tested or not shown; + = active, no number; [ ] = remark or other dose.

SMILES	Shiga inhibitor	VACV mCherry inh	VACV Venus inh	Marburg entry inh	CHX counter	LASV entry inh
CCCCN(CC)Cc1ccc(CNC(=S)Nc2cccc(F)c2)o1	0	0	0	?	0	0
Cc1c(-c2ccccn2)c(=O)[nH]n1-c1ccc(F)cc1	0	0	0	8.9µM	28	0
CC(=O)Nc1sc(N/N=C\c2ccccc2)nc1-c1cccs1	+	0	0	0	31.1	0
CCN(CC)CCCNc1cc(C)nc2cc(-c3cccs3)nn12	0	0	0	18µM	0	0
Cc1ccc(Cl)cc1NC(=O)CN1C=NS(=O)(=O)c2ccccc21	-	0	0	-	-	0
CCSc1nc2sc3c(c2c(=O)n1-c1ccc(C)cc1)CCCC3	-	0	0	-	-	0
CC(C)c1ccc(NC(=O)[C@H]2O[C@@H]3OC(C)(C)O[C@@H]3[C@H]3OC(C)(C)O[C@H]32)cc1	-	0	0	0	-	0
Cc1ccc(C(=O)N/N=C\c2ccc(Br)o2)o1	0	0	0	?	0	0
COc1cccc(CN(C)C(=O)/C=C/c2ccc(S(=O)(=O)N3CCCCCC3)cc2)c1	0	?	0	?	0	?
CCc1cc2c(nc1CC)CCN(CCC(C)=NOC[C@H]1O[C@H](c3ccccc3)C=C[C@H]1Oc1ccc(OC)cc1)C2	-	-	-	0	-	-
COc1ccc(OCCN(C)CC(=O)Nc2c(C)cccc2C)cc1	0	0	0	0	0	0
Cc1cc(C)n2cc(CSc3ccccn3)nc2n1	0	0	0	0	0	0
O=C(CSC1=NS(=O)(=O)c2ccccc21)Nc1ccccc1	0	12.6µM	10µM	-	0	-
O=C(COc1ccccc1)Nc1nc2ccccc2[nH]1	65	-	-	?	46	?
CCC(C)NC(=O)c1cccc(NC(=O)c2nsc3ccccc23)c1 (centres undefined)	-	0	0	-	-	?
O=C(/C=N\O)NCCCN1CCOCC1	-	-	-	0	-	-
O=C(Nc1cccc(F)c1)c1cccnc1	0	-	-	-	0	-
O=C(OCC(F)(F)F)c1cccc(COc2ccc3ccccc3c2)c1	140	-	?	1.3µM	82	?
O=C(O)CCc1ccc(-c2cccs2)n1NC(=O)c1ccc(Cl)cc1	0	0	0	0	0	?
Cc1ccc(-c2cc(-c3cccc(F)c3)n[nH]2)c(O)c1	75.6	0	0	?	31.1	?
N#C/C(=C/c1ccc(N2CCCCCC2)o1)c1ccc(F)cc1	-	0	0	10µM	-	?
CCc1nc2ccc(C(=O)Nc3ccc(NC(C)=O)cc3)cn2c1N(C)CCC(C)C	-	0	0	-	-	-
Cc1ccc(NC(=O)c2cc(-c3ccccc3O)n[nH]2)cc1Cl	0	0	0	0	0	0
CCC(C)NC(=O)c1cc2cc3ccc(OC)cc3nc2o1 (centres undefined)	39	0	0	?	30	0
O=[N+]([O-])c1ccc(Sc2cccc3cccnc23)c([N+](=O)[O-])c1	0	-	-	-	19	-
SMILES	Shiga inhibitor	VACV mCherry inh	VACV Venus inh	Marburg entry inh	CHX counter	LASV entry inh
COC(=O)c1ccccc1NC(=O)CCCN1C(=O)C(c2ccccc2)Oc2cccnc21 (centres undefined)	0	0	0	-	0	0
Cc1ccccc1OCC(=O)Nc1nc2ccccc2[nH]1	108	0	0	?	32	0
CC1CC(C)CN(CC(=O)N2CCCc3c2c(=O)oc2ccc(OCc4ccccc4)cc32)C1 (centres undefined)	0	0	?	10µM	0	?
O=C(CCC(=O)c1cccs1)Nc1nnc(C2CC2)s1	0	-	-	0	17	0
COc1cccc(/C=C/c2ccc3cccc(O)c3n2)c1	121	?	0	?	47	?
Cc1cc(C)nc(N/N=C/c2cccc3ccccc23)n1	0	0	0	0	47	0
Cc1nn(-c2ccccc2)c(C)c1/C=N/NC(=O)c1cc(C23CC4CC(CC(C4)C2)C3)[nH]n1	0	0	?	?	0	?
CC(=O)Nc1ccc(NC(=O)c2c(C)nn(-c3ccccc3)c2Cl)cc1C	0	0	0	0	0	0
CCOC(=O)c1cc(-c2ccc(OC)cc2)n[nH]1	100.7	-	-	-	69.4	-
COc1ccccc1C(=O)Nc1ccccn1	60.1	-	-	0	36.3	?
Cc1ccccc1NC(=O)c1onc2c1CCCC2	123	0[1.46 µM]	0	0	49	?
CC(=O)c1nn(-c2cccc(Br)c2)cc1C(=O)c1ccco1	0	-	-	0	0	0
CC1CC(=O)N(c2ccc(NCc3ccccc3Cl)c([N+](=O)[O-])c2)C1=O (centres undefined)	0	0	0	0	0	0
COc1cc(/C=C(\C#N)C(N)=O)ccc1OCc1c(C)no[n+]1[O-]	0	-	-	-	0	-
O=C1SC(Nc2ccccc2)C(=O)N1c1ccccc1 (centres undefined)	-	0	0	-	-	-
CCOc1ccc(NC(=O)c2cccnc2SC)cc1	0	0	0	?	22	0
Nc1cc(=O)nc(SCC(=O)Nc2ccc(F)cc2)n1-c1cccc(Cl)c1	-	0	0	?	-	0
O=C(Nc1ccc(NC(=O)C2CC2)nc1)c1ccco1	60	0	0	?	24	?
COc1ccc(-c2noc(CSc3ccccc3)n2)cc1OC	67	0	0	0	39	0
COc1ccc(NC(=O)C2CCN(S(=O)(=O)c3c(C)nn(C)c3C)CC2)cc1	0	0	0	0	0	0
C=CCn1c(/N=C/c2ccc(OC)cc2)nc2ccccc21	0	-	-	-	0	-
CCN(CC)C(=O)c1nc[nH]c1C(=O)N1CCN(c2ccccc2)CC1	-	0	0	-	-	-
Nn1c(SCC(=O)Nc2ccc3c(c2)OCCO3)nnc(CCC(=O)O)c1=O	0	0[7.34 µM]	0[7.34 µM]	-	0	-
Nc1ccccc1Nc1cc(-c2cccc(Cl)c2)nn1-c1ccccc1	+	0	0	0	19.9	0
Cc1cccc(-n2ncc3c(NC4CCCCC4)ncnc32)c1	75	0	0	-	46	-
SMILES	Shiga inhibitor	VACV mCherry inh	VACV Venus inh	Marburg entry inh	CHX counter	LASV entry inh
Cn1cnc2cc(OC(=O)c3ccccc3)ccc21	108	0	0	0	48	0
O=C(O)/C=C/C(=O)Nc1ccc2nccnc2c1	0	0	0	0	23	0
C=CCS(=O)(=O)c1cccc2cccnc12	0	0	0	?	0	0
Nc1ccc(-c2nc3ncccc3o2)c(Cl)c1	60	0	0	0	31	?
CCOC(=O)C1=C(C)OC(N)=C(C#N)C1c1cc2cc(C)ccc2nc1N1CCCCC1 (centres undefined)	45	0	0	?	0	0
Cc1ccc(CNC(=O)Nc2ccc(C)cc2)cc1	0	-	-	-	22	-
COc1cc(OC)c(C(=O)/C=C/c2ccc(OCc3ccccc3)c(OC)c2)c(OC)c1	0	?	?	11.2µM	0	?
CC(=O)Nc1ccc(Oc2ccccc2)cc1	0	-	-	-	0	-
